{"source": "PubChem BioAssay AID463173", "about": "(ICCB-Longwood Screening Facility, Harvard Medical School, 2010)", "note": "In all, about 52,000 compounds went through this assay and about 4,300 (8.3%) were called active. Rule as the data show it: active = survival mostly below about 52% (no sharp cut-off); inactive = mostly above about 56%. The sample as a whole holds a higher share of actives than the screen did.", "data": [{"test_system": "DeltatarO mutant", "assay": "growth inhibition of S. aureus wild type versus tarO mutant, primary screen, teichoic acid synthesis inhibitors, RN4220, OD600 (AID 463173)", "settings": "OD600, 18 h, active compounds read low, screened at 18.75 µg/mL (by protocol)", "values": [{"molecule": "COC(=O)c1ccccc1NC(=O)CCCS(=O)(=O)c1nc(-c2ccccc2OC)cc(C(F)(F)F)n1", "survival": "87% (inactive)"}, {"molecule": "Cc1ccccc1Cc1c(C)nc2c(-c3ccccc3)c(C)[nH]n2c1=O", "survival": "-3% (active)"}, {"molecule": "CCOc1ccc(S(=O)(=O)Nc2ccc3c(c2)CCCN3S(=O)(=O)c2ccc(C)cc2)cc1", "survival": "88% (inactive)"}, {"molecule": "COc1cc(Cl)c(C)cc1NC(=O)c1cnc(N2CCOCC2)c2ccccc12", "survival": "71% (inactive)"}, {"molecule": "CC1(C)CC(=O)c2cc(-c3nc(-c4ccc(Cl)cc4)cs3)c(=O)n(-c3cccc(F)c3)c2C1", "survival": "70% (inactive)"}, {"molecule": "COc1cccc(NC(=O)Cn2nnc(C(=O)NCCc3ccccc3)c2N)c1", "survival": "144% (inactive)"}, {"molecule": "COc1ccc(NC(=O)CSc2nc3ccccc3nc2N2CCC(C)CC2)cc1", "survival": "45% (inactive)"}, {"molecule": "COc1ccc(-c2nnn(CC(=O)N(CC(=O)NCc3ccccc3)c3ccc4c(c3)OCCO4)n2)cc1OC", "survival": "69% (inactive)"}, {"molecule": "COc1cc(OC)cc(C(=O)N2CCN(C(=O)COc3ccc(C)cc3)CC2)c1", "survival": "57% (inactive)"}, {"molecule": "COc1ccc2c(c1)c1c(c(=O)n(-c3ccccc3)c(=O)n1CC(=O)NCc1ccc(C)cc1)n2C", "survival": "83% (inactive)"}, {"molecule": "O=C(NC1CCCC1)c1ccc2c(c1)N(Cc1ccc(F)cc1)C(=O)c1ccccc1S2", "survival": "81% (inactive)"}, {"molecule": "Cc1ccc(N2CCN(S(=O)(=O)c3ccc4[nH]c5c(c4c3)CCCCC5)CC2)c(C)c1", "survival": "102% (inactive)"}, {"molecule": "Cc1cc(C)c2[nH]c(=O)c(C(c3nnnn3C(C)(C)C)N(CCc3ccc(F)cc3)Cc3ccco3)cc2c1", "note": "(stereo unspecified)", "survival": "87% (inactive)"}, {"molecule": "CC(C)OC(=O)CSc1nnc(-c2ccc(O)cc2)o1", "survival": "72% (inactive)"}, {"molecule": "O=C(Cn1c(SCCOc2ccccc2Cl)nc2ccccc21)N1CCOCC1", "survival": "39% (active)"}, {"molecule": "COc1ccc2cc(C(=O)NCc3ccc4c(c3)CCN4C(=O)c3ccccc3)[nH]c2c1", "survival": "-1% (active)"}, {"molecule": "Cc1ccc(CN2CCN(C3CCN(S(=O)(=O)N(C)C)CC3)C(=O)C2=O)cc1", "survival": "82% (inactive)"}, {"molecule": "COc1ccc2nc(N(Cc3cccnc3)C(=O)c3ccc4c(c3)OCCO4)sc2c1", "survival": "65% (inactive)"}, {"molecule": "Cc1cc(C)n(-c2nc3ccccc3nc2Nc2cc(Cl)ccc2C)n1", "survival": "130% (inactive)"}, {"molecule": "COc1cc2nc(NCc3ccc(C)cc3)n3nc(-c4ccccc4)nc3c2cc1OC", "survival": "61% (inactive)"}, {"molecule": "O=C(CSc1c2c(nc3ccc(Cl)cc13)CCCC2)N1CCN(c2cccc(Cl)c2)CC1", "survival": "51% (active)"}, {"molecule": "CCOCN(C(=O)Cn1c(COC)nc2ccccc21)c1c(C)cccc1CC", "survival": "95% (inactive)"}, {"molecule": "O=C(Nc1ccc(F)cc1)Nc1csc2c1CCCC2", "survival": "4% (active)"}]}]}
